A short description of assay [1]: qHTS assay to identify small molecule agonists of the RXR signaling pathway - cell viability counter screen (AID 1159529).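 Also: HEK 293T cells carrying an RXR-alpha UAS beta-lactamase reporter; series mostly up to about 77 µM; nearly all actives have a fitted effect of over 50% in size.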 In short, it runs like this: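 RXR-alpha-UAS-bla HEK 293T cells in medium with 2% charcoal-stripped FBS were preincubated 5 hr, then exposed to compounds for 16 hr at 37 C. Viability was read as CellTiter-Glo luminescence after 30 min at room temperature.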
(Quantitative high-throughput screening tests each substance at several concentrations.)

Assay [2] in a line: qHTS assay to identify small molecule antagonists of the estrogen related receptor (ERR) signaling pathway - cell viability counter screen (AID 1224818). Also: series mostly up to about 46 µM. In short, it runs like this:
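Cells carrying the ERR pathway reporter were seeded and incubated for 6 hours before compound addition. After a 17.5-hour exposure at 37 C, live-cell protease activity was measured by CellTiter-Fluor fluorescence following 30 minutes of incubation.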

The nature of assay [3]: qHTS assay to identify small molecule antagonists of the estrogen related receptor (ERR) signaling pathway (AID 1224819;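 also: luminescence from an ERR-driven luciferase reporter measured with One-Glo reagent; series mostly up to about 46 µM; nearly all actives have a fitted effect of over 50% in size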). In a few lines: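 Compounds dissolved in DMSO were pin-transferred onto ERR cells that had been plated 6 h earlier, and cells were then incubated 18 h at 37 C; signal was luciferase luminescence via One-Glo.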
The nature of assay [4]: qHTS assay to identify small molecule agonists of the estrogen related receptor (ERR) signaling pathway (AID 1224820). In a few lines: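 ERR reporter cell line (from NTP), 2,000 cells/well, incubated 6 h before compound addition, then 18 h at 37 C. Luminescence measured 30 min after One-Glo reagent at room temperature.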
For assay [5], the system named is estrogen-related receptor alpha (ERRalpha) with PGC-1alpha coactivator, human. As to the kind of experiment: qHTS assay to identify small molecule antagonists of the estrogen related receptor signaling pathway with the pleiotropic PPARgamma coactivator (PGC) (AID 1224821; calls by dose curve;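 also: series mostly up to about 46 µM; lower luminescence signal means antagonism of PGC/ERR signalling; nearly all actives have a fitted effect of over 50% in size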). In short, it runs like this: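 PGC/ERR reporter cell line, plated 6 h before compound addition, then exposed 18 h at 37 °C. Luciferase activity read by luminescence 30 min after One-Glo addition; decrease indicates antagonism.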

Assay [6] in a line: qHTS assay to identify small molecule antagonists of the estrogen related receptor signaling pathway with the pleiotropic PPARgamma coactivator (PGC) cell viability counter screen (AID 1224822; also: series mostly up to about 46 µM). In a few lines: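 Seed PGC/ERR cells (2,000/well); incubate 6 h at 37 C/5% CO2; pin-transfer compounds in DMSO; incubate 17.5 h at 37 C; add CellTiter-Fluor; after 30 min read fluorescence.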

Assay [7] in a line: qHTS assay to identify small molecule agonists of the estrogen related receptor signaling pathway with the pleiotropic PPARgamma coactivator (PGC) (AID 1224823). In a few lines: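 PGC/ERR reporter cells seeded 6 h, then exposed to compounds (23 nL in DMSO) for 18 h at 37 C. One-Glo luciferase luminescence read after 30 min at room temperature.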
A short description of assay [8]: qHTS assay to identify small molecule antagonists of the estrogen related receptor (ERR) signaling pathway from Tox21 library - cell viability counter screen (AID 1224834). Also: nearly all actives have a fitted effect of over 30% in size. Also: potency is read from the fitted curve at half-maximal effect. In short, it runs like this: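 Cytotoxicity of test substances is gauged in the same ERR cells used for the antagonist screen, after 17.5 h of compound treatment at 37 C, by CellTiter-Fluor fluorescence measured after 30 min.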

Assay [9] concerns the target Luciferin 4-monooxygenase (Photinus pyralis) (UniProt P08659). Briefly: qHTS assay to identify small molecule inhibitors of firefly luciferase (AID 1224835). Also: series mostly up to about 120 µM; nearly all actives have a fitted effect of over 25% in size. In a few lines: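 Quantitative HTS format; KM concentrations of both substrates. Purified P. pyralis FLuc activity quantified from luminescence images.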
The nature of assay [10]: qHTS assay to identify small molecule agonists of the constitutive androstane receptor (CAR) signaling pathway - cell viability counter screen (AID 1224836). Also: nearly all actives have a fitted effect of over 45% in size. Also: potency is read from the fitted curve at half-maximal effect. In short, it runs like this: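 HepG2 cells stably carrying hCAR and a CYP2B6-2.2kb reporter were plated 4 h, then given compounds at 15 concentrations plus PK11195 (final 0.75 uM). After 23 h at 37 C, viability was read by CellTiter-Fluor fluorescence.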

Assay [11] in a line: qHTS assay to identify small molecule antagonists of the constitutive androstane receptor (CAR) signaling pathway - cell viability counter screen (AID 1224837). Also: nearly all actives have a fitted effect of over 45% in size. Also: potency is read from the fitted curve at half-maximal effect. In short, it runs like this: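 Multiplexed cytotoxicity read-out for the CAR antagonist screen: double-stable HepG2-CYP2B6-hCAR cells co-treated with 50 nM CITCO (final) and compound over 15 concentrations, incubated 23 hr, then assessed by CellTiter-Fluor fluorescence.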

In assay [12] the target is Nuclear receptor subfamily 1 group I member 3 (Homo sapiens) (UniProt Q14994). As to the kind of experiment: qHTS assay to identify small molecule antagonists of the constitutive androstane receptor (CAR) signaling pathway (AID 1224838). Also: nearly all actives have a fitted effect of over 40% in size. In short, it runs like this: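 Compounds were titrated across 15 concentrations onto HepG2 cells double-stably expressing hCAR and a CYP2B6-2.2kb reporter, together with 50 nM CITCO (final). After 24 h at 37 C, luciferase activity was measured by luminescence.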
Sequence of Nuclear receptor subfamily 1 group I member 3 (Homo sapiens) (Q14994 whole entry, looked up): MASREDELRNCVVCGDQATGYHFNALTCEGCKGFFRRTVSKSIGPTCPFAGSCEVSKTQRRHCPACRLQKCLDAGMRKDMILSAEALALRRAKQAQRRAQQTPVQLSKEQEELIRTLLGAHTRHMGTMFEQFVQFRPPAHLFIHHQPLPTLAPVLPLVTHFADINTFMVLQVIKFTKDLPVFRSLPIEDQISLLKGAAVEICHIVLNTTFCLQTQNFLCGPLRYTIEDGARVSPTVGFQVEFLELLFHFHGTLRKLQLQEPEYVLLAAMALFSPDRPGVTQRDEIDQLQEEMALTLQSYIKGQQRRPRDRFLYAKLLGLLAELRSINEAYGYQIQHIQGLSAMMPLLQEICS

For assay [13] the target is unchanged. As to the kind of experiment: qHTS assay to identify small molecule agonists of the constitutive androstane receptor (CAR) signaling pathway (AID 1224839). Also: series mostly up to about 92 µM; nearly all actives have a fitted effect of over 15% in size. In short, it runs like this: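 HepG2 cells stably expressing hCAR and a CYP2B6-2.2kb luciferase reporter were treated with compounds at 15 concentrations plus 0.75 uM PK11195 (final) for 24 h at 37 C; luminescence was read after ONE-Glo addition.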

Assay [14] in a line: qHTS assay to identify small molecule antagonists of the estrogen related receptor signaling pathway with the pleiotropic PPARgamma coactivator (PGC) from Tox21 10K library - cell viability counter screen (AID 1224840; active = well fitted cell-killing curve with a large enough effect in the repeat runs, not every such curve was filed as active; also: nearly all actives have a fitted effect of over 40% in size). In a few lines: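 Step one, plate 2,000 PGC/ERR cells per well; step two, incubate 6 h at 37 C/5% CO2; step three, pin-transfer compounds; step four, incubate 17.5 h; step five, add CellTiter-Fluor and read fluorescence after 30 min.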

Assay [15] can be described thus: qHTS assay to identify small molecule antagonists of the estrogen related receptor signaling pathway with the pleiotropic PPARgamma coactivator (PGC) from Tox21 10K library (AID 1224841; call rule not given here; also: actives are mostly falling curves and most rising ones were filed inactive; nearly all actives have a fitted effect of over 50% in size; also: potency is read from the fitted curve at half-maximal effect). In short, it runs like this:
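Antagonism in this quantitative HTS is taken from loss of luciferase signal in PGC/ERR cells. Cells (2,000/well) are treated with compounds in DMSO after a 6 h settling period and read by One-Glo luminescence after 18 h.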

A short description of assay [16]: qHTS assay to identify small molecule agonists of the estrogen related receptor signaling pathway with the pleiotropic PPARgamma coactivator (PGC) from Tox21 10K library (AID 1224842). Also: nearly all actives have a fitted effect of over 15% in size. In a few lines:
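PGC/ERR reporter cells (NTP line) were seeded 2,000 per well, rested 6 h at 37 C/5% CO2, then pin-dosed with compounds in DMSO for 18 h at 37 C; luciferase read by One-Glo luminescence after 30 min at room temperature.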

Assay [17] addresses Thyrotropin receptor (Homo sapiens) (UniProt P16473). As to the kind of experiment: qHTS assay to identify small molecule agonists of the thyroid stimulating hormone receptor (TSHR) signaling pathway (AID 1224843; calls by dose curve; also: nearly all actives have a fitted effect of over 45% in size). In a few lines:
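Cell line HEK293 with TSHR; density 800/well. Exposure 30 min RT. Readout HTRF cAMP (cAMP-d2/anti-cAMP-cryptate), 1 h RT before reading.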

A short description of assay [18]: qHTS assay to identify small molecule agonists of the retinoic acid receptor (RAR) signaling pathway (AID 1159553). In short, it runs like this: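 Agonist activity was scored in C3RL4 cells bearing a retinoic acid response element luciferase construct. Cells were treated with compounds for 6 hr at 37 C, and luciferase signal was measured as luminescence.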
Assay [19] in a line: qHTS assay to identify small molecule antagonists of the retinoid acid receptor (RAR) signaling pathway - cell viability counter screen (AID 1159551). Also: nearly all actives have a fitted effect of over 35% in size. In short, it runs like this:
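Cytotoxicity counter screen in C3RL4 cells: 6 h compound exposure with 1 uM retinol (final), viability from cellular ATP by luminescence.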

The nature of assay [20]: qHTS assay to identify small molecule antagonists of the retinoic acid receptor (RAR) signaling pathway (AID 1159552; also: nearly all actives have a fitted effect of over 50% in size). In short, it runs like this: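 RARE-luc C3RL4 cells; cpds + 1 uM (final) retinol, 6 hr, 37 C/5% CO2; luciferase reagent, 30 min RT, luminescence readout. Inhibitors of retinol-driven signal scored.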

Values joined by “and” are separate entries in the source; they are usually repeats but may differ in a detail not shown here. Equal values may be shown once. Inconclusive results are not listed. Active and inactive are the calls of the source. Unless noted, calls follow the shape of the dose curve; as a rule, active = well fitted curve in the direction sought with a large enough effect in the repeat runs; inconclusive = weak or mixed curves; inactive = no such curve, though single readings can be large; an effect the other way counts as inactive or inconclusive.

Sequence of Thyrotropin receptor (Homo sapiens) (P16473 whole entry, looked up): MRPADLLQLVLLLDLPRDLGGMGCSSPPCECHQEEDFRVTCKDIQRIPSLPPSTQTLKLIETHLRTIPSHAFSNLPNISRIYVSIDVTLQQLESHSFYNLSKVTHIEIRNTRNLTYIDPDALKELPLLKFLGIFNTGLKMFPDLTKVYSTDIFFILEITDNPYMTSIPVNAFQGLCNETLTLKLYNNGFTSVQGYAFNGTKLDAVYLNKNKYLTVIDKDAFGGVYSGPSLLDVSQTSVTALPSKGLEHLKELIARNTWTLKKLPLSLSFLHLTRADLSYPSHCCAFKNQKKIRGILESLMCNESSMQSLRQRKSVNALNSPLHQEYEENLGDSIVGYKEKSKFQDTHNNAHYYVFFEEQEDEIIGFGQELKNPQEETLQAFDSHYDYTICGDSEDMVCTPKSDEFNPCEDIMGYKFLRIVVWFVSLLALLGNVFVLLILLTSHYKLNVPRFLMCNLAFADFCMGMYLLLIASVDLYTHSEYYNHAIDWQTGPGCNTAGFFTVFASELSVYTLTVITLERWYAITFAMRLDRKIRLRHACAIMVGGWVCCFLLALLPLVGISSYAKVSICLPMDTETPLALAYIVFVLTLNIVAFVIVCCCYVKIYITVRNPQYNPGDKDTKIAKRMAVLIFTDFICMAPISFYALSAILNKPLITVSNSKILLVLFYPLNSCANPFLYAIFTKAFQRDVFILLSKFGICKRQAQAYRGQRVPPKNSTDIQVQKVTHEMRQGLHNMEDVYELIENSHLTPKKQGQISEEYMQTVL
Sequence of Luciferin 4-monooxygenase (Photinus pyralis) (P08659 whole entry, looked up): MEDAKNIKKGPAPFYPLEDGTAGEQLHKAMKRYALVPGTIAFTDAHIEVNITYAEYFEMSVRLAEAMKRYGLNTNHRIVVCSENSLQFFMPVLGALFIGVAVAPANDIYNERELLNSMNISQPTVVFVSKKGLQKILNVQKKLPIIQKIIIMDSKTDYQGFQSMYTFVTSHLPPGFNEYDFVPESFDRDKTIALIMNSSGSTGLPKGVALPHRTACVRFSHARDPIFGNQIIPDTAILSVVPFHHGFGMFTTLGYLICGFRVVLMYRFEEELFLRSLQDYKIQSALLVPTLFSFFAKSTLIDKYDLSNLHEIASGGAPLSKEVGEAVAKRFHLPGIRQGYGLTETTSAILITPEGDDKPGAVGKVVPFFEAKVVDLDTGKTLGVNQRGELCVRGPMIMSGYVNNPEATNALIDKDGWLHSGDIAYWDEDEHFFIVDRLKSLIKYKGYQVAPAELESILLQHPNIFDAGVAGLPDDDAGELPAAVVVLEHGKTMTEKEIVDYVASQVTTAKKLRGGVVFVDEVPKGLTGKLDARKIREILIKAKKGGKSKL

With `CC(C)(C)NCC(O)c1ccccc1Cl` (stereo unspecified), the Potency entry in assay [1], in [8], in [9], in assay [10], in [11] and in assay [12] was “inactive” each time. The Potency entry in assay [13], in assay [14], in [15], in [16] and in [17] was “inactive” each time. Also, the outcome in assay [2], in assay [3], in assay [4], in [5], in [6] and in assay [7] was inactive.
In the case of `COC1CC(=C(c2cccs2)c2cccs2)C[N+](C)(C)C1` (stereo unspecified), the Potency entry in assay [18], in assay [8], in [9], in assay [10], in assay [11] and in assay [12] was “inactive” in each case. For the same compound, the Potency result in assay [13], in assay [14] and in [17] was “inactive” in each case.
In the case of `C[C@@H]1C[C@@H]([C@H](O)CC2CC(=O)NC(=O)C2)C(=O)[C@@H](C)C1`, the Potency result in [1], in assay [9], in assay [14], in assay [16] and in assay [17] was “inactive” in each case. Moreover, the Potency in assay [8] is 430 nM (active) and 154 nM (active) and 266 nM (active); in assay [10], 0.969 µM (active); in [11], 765 nM (active) and 611 nM (active); in assay [15] it was 682 nM (active) and 433 nM (active) and 531 nM (active).
In the case of `O=C(O)C(F)(F)C(F)(F)C(F)(F)C(F)(F)C(F)(F)C(F)(F)C(F)(F)C(F)(F)F`, the Potency entry in assay [19], in assay [18], in assay [8], in [10], in assay [11] and in [14] was “inactive” in each case. Besides, in [17], the Potency entry was “inactive”.
On to `NP(N)(=O)NC(=O)c1ccc(F)cc1`, for which the Potency result in assay [1], in [20], in assay [8], in assay [9], in [11] and in [14] was “inactive” in each case. The Potency result in assay [15], in assay [16] and in [17] was “inactive” each time.
Consider `CCC(=O)O[C@@H]1C=C2CCC3C(CCC4(C)C3CC[C@@H]4OC(=O)CC)C2CC1` (stereo partly specified), for which the Potency result in assay [19], in assay [8], in assay [9], in [10], in assay [11] and in assay [14] was “inactive” in each case. Moreover, in assay [17], the Potency entry is “inactive”.
For the compound `COc1ccc2c(c1OC)C(=O)O[C@H]2[C@@H]1c2cc3c(cc2CCN1C)OCO3`, the Potency result in [1], in assay [9], in [12], in assay [13], in assay [14] and in assay [17] was “inactive” throughout. Besides, the outcome in [2] and in [6] was inactive. Also, in assay [8], the Potency is 6.68 µM (active).
Take `CCOc1cccc(C2(N3CCN(c4ccccc4)CC3)CCC(C)CC2)c1` (stereo unspecified): the Potency result in assay [1], in [20], in assay [8], in [9], in assay [10] and in assay [12] was “inactive” throughout. For the same compound, the Potency entry in assay [13], in assay [14] and in assay [17] was “inactive” in each case.
